Results filed as inconclusive are left out. Activity calls are given as the source filed them. Unless noted, the call rests on the fitted dose curve; in most records, active means well fitted curve in the direction sought with a large enough effect; inconclusive means small, poorly fitted or top-dose-only effect, or another doubt; inactive means no such curve, though single readings can be large; an effect the other way counts as inactive or inconclusive.
Key:
[1] = target: Rap guanine nucleotide exchange factor 3 (Homo sapiens) (UniProt O95398); assay: Confirmatory qHTS for antagonist of cAMP-regulated guanine nucleotide exchange factor 3 (EPAC1) (AID 1645880); conditions: EPAC1 Rap1B-BODIPY-GDP exchange, fluorescence; activity, negative = inhibition: at 115 µM (top of the series); further: nearly all actives have a fitted effect of over 55% in size; further: potency means the concentration at half of the fitted maximal effect;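 on activity, negative = inhibition: plate controls were DMSO only for no effect and full effect of the ATA control for full effect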
Sequence of Rap guanine nucleotide exchange factor 3 (Homo sapiens) (O95398 whole entry, looked up): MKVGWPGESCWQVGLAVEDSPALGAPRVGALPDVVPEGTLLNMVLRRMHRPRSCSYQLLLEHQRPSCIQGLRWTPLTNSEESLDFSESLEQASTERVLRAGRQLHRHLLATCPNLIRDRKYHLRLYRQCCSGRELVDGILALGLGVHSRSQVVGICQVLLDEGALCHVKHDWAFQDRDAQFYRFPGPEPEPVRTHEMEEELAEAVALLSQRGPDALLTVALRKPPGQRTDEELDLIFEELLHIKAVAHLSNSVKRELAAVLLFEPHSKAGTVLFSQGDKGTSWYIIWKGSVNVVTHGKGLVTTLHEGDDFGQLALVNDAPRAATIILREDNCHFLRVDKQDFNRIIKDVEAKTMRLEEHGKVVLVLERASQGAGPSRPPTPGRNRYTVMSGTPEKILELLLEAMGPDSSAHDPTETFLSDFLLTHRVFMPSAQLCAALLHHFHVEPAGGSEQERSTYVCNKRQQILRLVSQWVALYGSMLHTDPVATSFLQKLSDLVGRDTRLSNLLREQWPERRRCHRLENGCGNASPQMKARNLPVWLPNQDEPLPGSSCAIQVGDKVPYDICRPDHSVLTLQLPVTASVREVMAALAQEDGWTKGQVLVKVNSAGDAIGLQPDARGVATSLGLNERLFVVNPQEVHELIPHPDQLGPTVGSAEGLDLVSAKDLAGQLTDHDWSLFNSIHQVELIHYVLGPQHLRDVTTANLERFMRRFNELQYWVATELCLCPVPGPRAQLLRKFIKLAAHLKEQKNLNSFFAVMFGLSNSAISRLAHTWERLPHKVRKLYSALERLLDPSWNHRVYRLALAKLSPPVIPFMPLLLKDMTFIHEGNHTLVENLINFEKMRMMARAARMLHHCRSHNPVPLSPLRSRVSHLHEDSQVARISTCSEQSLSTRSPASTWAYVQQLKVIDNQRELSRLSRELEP
In short: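 Nucleotide exchange uses 100 nM EPAC1, 250 nM RAP1B-BODIPY-GDP and 50 uM GDP, with compounds in a concentration-titration series. After 5 min at room temperature, fluorescence (480 nm ex/540 nm em) is read every 5 min for 30 min. Data are normalized to control ATA and DMSO.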

[2] = target: Rap guanine nucleotide exchange factor 3 (Homo sapiens) (UniProt O95398); assay: Confirmatory qHTS for agonist of cAMP-regulated guanine nucleotide exchange factor 3 (EPAC1) (AID 1645881); conditions: EPAC1 Rap1B BODIPY-GDP exchange fluorescence; series mostly up to 154 µM; further: nearly all actives have a fitted effect of over 75% in size; further: potency means the concentration at half of the fitted maximal effect;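 on activation: EPAC1 catalysed release of BODIPY-GDP from Rap1B seen as fluorescence loss; 100% = effect of cAMP agonist control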
[3] = target: Rap guanine nucleotide exchange factor 4 (Homo sapiens) (UniProt Q8WZA2); assay: Confirmatory qHTS for agonist of cAMP-regulated guanine nucleotide exchange factor 4 (EPAC2) (AID 1645884); conditions: EPAC2 GEF activity, Rap1B-BODIPY-GDP fluorescence; series mostly up to 154 µM;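 further: nucleotide exchange releases bodipy-GDP from Rap1 and this lowers its fluorescence; nearly all actives have a fitted effect of over 65% in size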; further: potency means the concentration at half of the fitted maximal effect; on activation: on the % scale 0 is the no-effect control and ±100 the full control effect
Sequence of Rap guanine nucleotide exchange factor 4 (Homo sapiens) (Q8WZA2 whole entry, looked up): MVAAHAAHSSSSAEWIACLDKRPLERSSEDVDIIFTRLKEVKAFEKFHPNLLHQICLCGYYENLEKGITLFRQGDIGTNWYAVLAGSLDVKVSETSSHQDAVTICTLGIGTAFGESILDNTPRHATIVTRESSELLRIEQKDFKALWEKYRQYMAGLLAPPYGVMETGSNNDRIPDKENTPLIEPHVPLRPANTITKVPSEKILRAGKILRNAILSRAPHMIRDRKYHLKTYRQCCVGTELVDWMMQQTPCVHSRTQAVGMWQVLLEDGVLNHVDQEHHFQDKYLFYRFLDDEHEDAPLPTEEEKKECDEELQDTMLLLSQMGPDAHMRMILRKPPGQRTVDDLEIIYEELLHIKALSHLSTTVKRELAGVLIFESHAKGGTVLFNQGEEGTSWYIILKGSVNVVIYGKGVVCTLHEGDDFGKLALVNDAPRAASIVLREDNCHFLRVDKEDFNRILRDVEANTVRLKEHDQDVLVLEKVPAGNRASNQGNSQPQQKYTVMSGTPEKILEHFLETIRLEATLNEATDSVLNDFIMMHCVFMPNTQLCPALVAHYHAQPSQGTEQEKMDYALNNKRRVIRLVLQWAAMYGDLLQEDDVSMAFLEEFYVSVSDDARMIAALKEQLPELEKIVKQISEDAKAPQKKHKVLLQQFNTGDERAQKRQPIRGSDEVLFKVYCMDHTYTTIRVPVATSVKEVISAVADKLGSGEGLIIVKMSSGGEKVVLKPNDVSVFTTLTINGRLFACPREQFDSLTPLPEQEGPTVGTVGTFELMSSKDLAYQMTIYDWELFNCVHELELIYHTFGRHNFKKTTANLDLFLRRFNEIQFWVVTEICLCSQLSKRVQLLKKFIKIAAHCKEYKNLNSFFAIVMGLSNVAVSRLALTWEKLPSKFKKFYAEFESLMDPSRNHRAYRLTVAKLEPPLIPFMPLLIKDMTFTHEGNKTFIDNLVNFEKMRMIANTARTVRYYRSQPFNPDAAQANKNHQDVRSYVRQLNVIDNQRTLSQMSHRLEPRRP

[4] = target: Rap guanine nucleotide exchange factor 3 (Homo sapiens) (UniProt O95398); assay: Counterscreen qHTS for agonist of cAMP-regulated guanine nucleotide exchange factor 3 (EPAC1) (AID 1645889); conditions: EPAC1 Rap1B-BODIPY-GDP exchange, fluorescence; series mostly up to 154 µM; further: nearly all actives have a fitted effect of over 40% in size; further: potency means the concentration at half of the fitted maximal effect; on activation: % of control where 0% means no effect
In short: (§1)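 Rap1B–BODIPY-GDP (250 nM) with 50 uM GDP; compounds pin-transferred to 9.74 nM–152 uM final (activator) or from 7.32 nM upwards (inhibitor). Fluorescence Ex/Em 480/540 nm read at 5 and 30 min, then after adding cAMP or buffer, at room temperature.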

[5] = AP1 Signaling Pathway (AID 357; active means well fitted curve in either direction with a large enough effect, not every such curve was filed as active;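 further: ME-180 reporter cells stimulated with EGF at its EC50 level; on the % scale 0 is the no-effect control and ±100 the full control effect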); conditions: ME-180 AP-1-bla reporter, EGF-induced, beta-lactamase ratio, 5 h; at 7.69 µM (top of the series) unless noted
In short: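 Titration-series screen for positive or negative modulators of EC50 EGF-induced signaling in ME-180 cells carrying an AP-1-driven beta-lactamase reporter. After 5 hours at 37 degrees Celsius, CCF4 460nm/530nm emission ratio gave %Activity; AC50 values derived.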

[6] = NFAT Signaling Pathway (AID 444; active means well fitted curve in either direction with a large enough effect, not every such curve was filed as active;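 further: carbachol stimulus at about its EC50 of 1 µM final; on the % scale 0 is the no-effect control and ±100 the full control effect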); conditions: Jurkat NFAT-bla M1, carbachol, beta-lactamase ratio, 5 h; at 7.69 µM (top of the series) unless noted
In short: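 Jurkat cells with NFAT-driven β-lactamase reporter and co-expressed M1 receptor, stimulated with carbachol (final 1 uM, ~EC50), compound titration, 5 h at 37 °C. CCF4 loaded 1 h at RT; 460/530 nm ratio gave %activity and AC50.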

[7] = target: Glucocorticoid receptor (Homo sapiens) (UniProt P04150); assay: GR-GFP Redistribution (AID 450;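 active means compounds whose dose series gives a full or clear partial fitted curve of increased nuclear translocation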; further: potency means the concentration at half of the fitted maximal effect); conditions: U2OS GR-GFP nuclear translocation, laser cytometry, 2 h
Sequence of Glucocorticoid receptor (Homo sapiens) (P04150 whole entry, looked up): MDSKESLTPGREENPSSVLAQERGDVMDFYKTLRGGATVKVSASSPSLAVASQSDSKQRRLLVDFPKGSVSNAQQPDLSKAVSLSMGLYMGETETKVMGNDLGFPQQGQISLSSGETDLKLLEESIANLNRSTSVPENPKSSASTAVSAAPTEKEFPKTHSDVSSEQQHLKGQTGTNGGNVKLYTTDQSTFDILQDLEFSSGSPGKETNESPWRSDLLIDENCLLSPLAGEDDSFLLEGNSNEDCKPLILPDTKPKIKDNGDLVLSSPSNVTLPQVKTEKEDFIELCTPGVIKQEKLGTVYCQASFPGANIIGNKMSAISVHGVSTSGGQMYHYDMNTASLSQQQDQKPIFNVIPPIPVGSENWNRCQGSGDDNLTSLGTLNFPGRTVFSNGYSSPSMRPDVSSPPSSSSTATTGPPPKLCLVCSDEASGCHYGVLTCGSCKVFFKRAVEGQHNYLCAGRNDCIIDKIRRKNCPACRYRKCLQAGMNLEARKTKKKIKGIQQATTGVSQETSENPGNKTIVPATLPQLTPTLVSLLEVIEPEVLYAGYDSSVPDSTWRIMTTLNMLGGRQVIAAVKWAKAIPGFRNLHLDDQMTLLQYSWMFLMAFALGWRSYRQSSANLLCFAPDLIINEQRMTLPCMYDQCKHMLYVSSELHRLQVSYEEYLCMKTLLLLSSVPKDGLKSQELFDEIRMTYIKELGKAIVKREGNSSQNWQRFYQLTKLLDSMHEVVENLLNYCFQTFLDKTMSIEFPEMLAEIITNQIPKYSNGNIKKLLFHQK

[8] = target: Rap guanine nucleotide exchange factor 3 (Homo sapiens) (UniProt O95398); assay: Counterscreen qHTS for antagonist of cAMP-regulated guanine nucleotide exchange factor 3 (EPAC1) (AID 1645888); conditions: Rap1B-BODIPY-GDP nucleotide exchange, fluorescence; series mostly up to 154 µM;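 further: fluorescence loss as bound BODIPY-GDP is released from Rap1B; % of control where 0% means no effect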
In short: as §1

[9] = qHTS for Inhibitors of Ubiquitin-specific Protease USP2a Using CHOP2 as the Reporter: K633 Counterscreen (AID 652168); conditions: No-enzyme DiUb K48 IQF substrate fluorescence interference, kinetic; series mostly up to 57.5 µM; further: % of control where 0% means no effect
In short: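 Cell-free interference counterscreen without USP2a: compounds pinned into enzyme-free buffer (20 mM Tris pH 8, 2 mM beta-mercaptoethanol, 0.05% Chaps), then DiUb K48-4IQF substrate added (100 nM stock); fluorescence read kinetically, Ex 525/Em 598.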

[10] = qHTS for Inhibitors of Ubiquitin-specific Protease USP2a Using CHOP2 as the Reporter: Cytotox Assay (AID 652170); conditions: HCT116 viability, CellTiter-Glo luminescence, 72 h; series mostly up to 46.1 µM;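 further: plate controls were DMSO-treated cells for no effect and wells without cells for full effect; nearly all actives have a fitted effect of over 70% in size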
In short: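 HCT116 human colon cancer cells, 600 per well in DMEM with 10% FBS, exposed to compounds for 72 hr at 37 deg C. ATP measured by CellTiter-Glo luminescence, normalized to DMSO cells and no-cell background.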

[11] = target: Ubiquitin carboxyl-terminal hydrolase 2 (Homo sapiens) (UniProt O75604); assay: qHTS for Inhibitors of Ubiquitin-specific Protease USP2a Using CHOP2 as the Reporter: K484 Substrate (AID 652173); conditions: USP2 cleavage of DiUb K48 IQF substrate, fluorescence;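 further: cleavage of internally quenched K48 di-ubiquitin substrate measured as rising fluorescence over time; potency means the concentration at half of the fitted maximal effect; nearly all actives have a fitted effect of over 70% in size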
Sequence of Ubiquitin carboxyl-terminal hydrolase 2 (Homo sapiens) (O75604 whole entry, looked up): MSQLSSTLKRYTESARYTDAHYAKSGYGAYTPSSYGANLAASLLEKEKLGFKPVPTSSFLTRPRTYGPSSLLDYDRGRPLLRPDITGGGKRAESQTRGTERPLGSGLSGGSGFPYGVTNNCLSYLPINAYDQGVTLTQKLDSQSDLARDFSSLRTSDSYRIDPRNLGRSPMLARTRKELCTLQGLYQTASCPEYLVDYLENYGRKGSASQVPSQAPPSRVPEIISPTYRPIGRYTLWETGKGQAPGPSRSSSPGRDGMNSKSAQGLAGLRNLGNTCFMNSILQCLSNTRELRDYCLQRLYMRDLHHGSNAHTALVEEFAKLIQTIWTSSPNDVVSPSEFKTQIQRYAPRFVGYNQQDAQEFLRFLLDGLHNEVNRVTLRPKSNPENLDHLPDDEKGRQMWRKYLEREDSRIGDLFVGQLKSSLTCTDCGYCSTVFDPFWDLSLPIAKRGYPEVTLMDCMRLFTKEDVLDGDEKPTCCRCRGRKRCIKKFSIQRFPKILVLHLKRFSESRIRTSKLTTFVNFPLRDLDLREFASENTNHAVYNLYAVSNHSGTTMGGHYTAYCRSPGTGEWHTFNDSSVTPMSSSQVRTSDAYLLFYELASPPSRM
In short: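 USP2 (dispensed at 5 nM) was pinned with compounds, then DiUb K48 internally quenched fluorescent substrate (dispensed at 100 nM) was added. The buffer was 20 mM Tris pH 8, 2 mM beta-mercaptoethanol and 0.05% CHAPS. Cleavage was read kinetically as rising fluorescence, Ex 525/Em 598.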

[12] = Stat Signaling Pathway (AID 446; active means well fitted curve in either direction with a large enough effect, not every such curve was filed as active;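 further: ME-180 cervical cancer cells given 40 pM IL-6 alongside compound; SIE-controlled beta-lactamase reporter measured as 460/530 nm FRET emission ratio; on the % scale 0 is the no-effect control and ±100 the full control effect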); conditions: ME-180 SIE beta-lactamase reporter, IL-6 stimulated, 5 h; series mostly up to 7.69 µM
In short: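 ME-180 SIE-bla cells; overnight plating; cpd + IL-6 40 pM, 5 h, 37 C; LiveBLAzer 2.5 h RT; 460/530 nm emission ratio. Normalized to 300 pM IL-6 and 125 nM JAK inhibitor controls.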

[13] = qHTS for Inhibitors of the vitamin D receptor (VDR): Hit Validation using a Texas Red Assay (AID 602201); conditions: VDR coregulator binding, Texas Red fluorescence polarization, agonist-bound VDR ligand-binding domain; series mostly up to 57.1 µM; further: potency means the concentration at half of the fitted maximal effect
In short: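 Fluorescence polarization with 1.5 uM VDR-LBD, LG19078 and 7 nM Texas Red (final). After 2 hours at ambient temperature, read at Ex 595 nm/Em 615 nm.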

[14] = target: Tumor susceptibility gene 101 protein (Homo sapiens) (UniProt Q99816); assay: qHTS Assay for Iinhibitors of HIV-1 Budding by Blocking the Interaction of PTAP/TSG101: Hit Validation (AID 651600); conditions: PTAP peptide/TSG101 UEV interaction, biochemical assay; series mostly up to 57.5 µM; further: potency means the concentration at half of the fitted maximal effect; nearly all actives have a fitted effect of over 70% in size
Sequence of Tumor susceptibility gene 101 protein (Homo sapiens) (Q99816 whole entry, looked up, the tested form may be a part): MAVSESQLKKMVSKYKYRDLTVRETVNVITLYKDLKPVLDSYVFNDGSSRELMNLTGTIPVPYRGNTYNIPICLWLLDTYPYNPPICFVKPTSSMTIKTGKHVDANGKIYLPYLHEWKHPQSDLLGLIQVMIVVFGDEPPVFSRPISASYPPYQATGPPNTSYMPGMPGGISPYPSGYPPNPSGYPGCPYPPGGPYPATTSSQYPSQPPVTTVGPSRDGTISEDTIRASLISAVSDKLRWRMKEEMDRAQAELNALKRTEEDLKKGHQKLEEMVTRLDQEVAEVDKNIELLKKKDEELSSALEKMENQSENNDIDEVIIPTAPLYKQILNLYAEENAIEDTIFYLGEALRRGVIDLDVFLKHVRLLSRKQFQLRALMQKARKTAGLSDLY
In short: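 Displacement of a FITC-labeled PTAP-motif peptide (50 nM) from the Tsg101 binding domain (10 uM) was monitored by fluorescence polarization after a 20 min room-temperature incubation.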

CCOC(=O)c1c(NC(=O)CSc2nnc(C)c(=O)[nH]2)sc(C)c1-c1ccc(C)cc1
inactive: Potency [2] | Potency [3] | Potency [4]
active: Potency [1] 75.7 µM

O=C(CN1CCCCC1)Nc1cc(Cl)ccc1Oc1ccccc1
inactive: Potency [1] | Potency [2] | Potency [3] | Potency [4]

COc1ccc(C2CC2/C(=N/O)c2ccccn2)cc1 (configuration not stated)
inactive: Potency [1] | Potency [2] | Potency [3] | Potency [4]

Cc1nc(S/C(=C/c2ccc(-c3cc(Cl)ccc3C)o2)C(=O)O)n[nH]1
inactive: Potency [2] | Potency [3] | Potency [4]
active: Potency [1] 26.9 µM

CCc1c(C)c(C#N)c2nc3ccccc3n2c1-n1nc(C)cc1C
inactive: activity change, negative = inhibition [5] -8.93% [at 17.2 µM] | activity change, negative = inhibition [6] -9.34% [at 17.2 µM] | Potency [7] > 20.6 µM | Potency [1] | Potency [2] | activation [3] 5.42% [at 17.1 µM, percent relative to cAMP agonist control] | activity change, negative = inhibition [8] 12.9% [at 30.8 µM] | activation [4] 30.6% [at 30.8 µM]

Cc1onc(-c2ccccc2)c1C(=O)N1CCc2ccccc21
inactive: Potency [1] | Potency [2] | activation [3] 1.91% [at 17.1 µM, percent relative to cAMP agonist control] | activity change, negative = inhibition [8] -17.7% [at 30.8 µM] | activation [4] 18.4% [at 30.8 µM]

O=c1cc2oc3cc(O)c(O)cc3c(-c3ccccc3[N+](=O)[O-])c-2cc1O
inactive: Potency [2] | Potency [3] | Potency [4]
active: Potency [1] 10.7 µM

Cc1cc(NS(=O)(=O)c2ccc(Nc3nc(-c4ccc(C)c(C)c4)cs3)cc2)no1
active: Potency [11] 27.3 µM | Potency [1] 75.7 µM
inactive: outcome [9] | outcome [10] | Potency [2] | Potency [3] | Potency [8]

COc1ccc(OC)c(/C=C/c2ccnc3ccccc23)c1
inactive: Potency [1] | Potency [2] | activation [3] 0% [at 17.1 µM, percent relative to cAMP agonist control] | activation [4] 14.1% [at 30.8 µM]

O=C(O)/C(CC(=O)c1ccc(Cl)cc1)=N/Nc1ccc([N+](=O)[O-])cc1[N+](=O)[O-]
inactive: Potency [2] | Potency [3] | Potency [4]
active: Potency [1] 75.7 µM

O=C1c2cccc3cccc(c23)N1Cc1cccc(F)c1
inactive: Potency [1] | Potency [2] | activation [3] 7.33% [at 17.1 µM, percent relative to cAMP agonist control] | activity change, negative = inhibition [8] -7.63% [at 30.8 µM] | activation [4] 26.6% [at 30.8 µM]

O=C(/C=N/O)NCCCN1CCOCC1
inactive: activity change, negative = inhibition [5] -1.51% [at 17.2 µM] | activity change, negative = inhibition [6] 14.3% [at 17.2 µM] | Potency [1] | Potency [2] | Potency [3] | Potency [8]

CC1CCN(c2oc(-c3ccccc3F)nc2C#N)CC1
inactive: Potency [1] | Potency [2] | Potency [3] | Potency [8] | Potency [4]

C=CCn1c(SCc2cc([N+](=O)[O-])cc3c2OCOC3)nc2cc(C(=O)O)ccc2c1=O
inactive: Potency [2] | Potency [3] | Potency [4]
active: Potency [1] 75.7 µM

CCC(NC(=O)Nc1ncccc1C)(C(F)(F)F)C(F)(F)F
inactive: activity change, negative = inhibition [5] 11.9% [at 17.2 µM] | activity change, negative = inhibition [6] -12% [at 17.2 µM] | outcome [12] | Potency [7] > 20.6 µM | Potency [1] | Potency [2] | Potency [3] | Potency [8] | Potency [4]

Cc1oc2c(c1C(=O)c1ccccc1)C(=O)C(=O)c1ccccc1-2
active: Potency [13] 3.98 µM | Potency [1] 42.6 µM
inactive: Potency [2] | Potency [3] | Potency [8]

CCOC(=O)/C(C#N)=C\c1ccc(N2CCN(C/C=C/c3ccccc3)CC2)cc1
inactive: Potency [1] | Potency [8]
active: Potency [14] 20.6 µM | Potency [2] 79.4 µM | Potency [3] 100 µM | Potency [4] 70.8 µM

COc1ccc(N(C(=O)c2snc(C(N)=O)c2N)C(C(=O)NC2CCCC2)c2cccs2)cc1OC (configuration not stated)
inactive: Potency [2] | Potency [3] | Potency [8] | Potency [4]
active: Potency [1] 33.8 µM

COCCCNC(=O)C(C#N)c1nc2ccccc2nc1N1CCN(Cc2ccccc2)CC1 (configuration not stated)
active: Potency [1] 75.7 µM
inactive: outcome [12] | Potency [7] > 20.6 µM | Potency [2] | Potency [3] | Potency [8] | Potency [4]

Oc1ccc(/C=N/Nc2ncnc3nc[nH]c23)cc1
inactive: Potency [1] | Potency [2] | activation [3] -0.35% [at 17.1 µM, percent relative to cAMP agonist control] | activation [4] 4.78% [at 30.8 µM]

CC(=O)NC(c1ccc(Cl)cc1)c1ccc2cccnc2c1O (configuration not stated)
inactive: Potency [1] | Potency [2] | activation [3] -1.77% [at 17.1 µM, percent relative to cAMP agonist control] | activation [4] 6.93% [at 30.8 µM]

CN(C)c1ccc2nc3c(=O)[nH]c(=O)nc-3n(CC(O)C(O)C(O)CO)c2c1 (configuration not stated)
inactive: Potency [1] | Potency [2] | activation [3] -84.9% [at 17.1 µM, percent relative to cAMP agonist control]
active: Potency [4] 11.2 µM
